Out of some 190,000 compounds screened, about 3,500 (1.8%) were called active. Many of the other results were omitted from the sample, so actives are more common in it than they were. Values without a mark were called inactive.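 Rule for the calls: active = inhibition above a set limit, 3 SD over mean compound inhibition (cut at about 8.4% in these data); inactive = the rest.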
Assay: inhibitors of the yeast RAM network, primary screen, dse1pr::URA3 reporter, 5-FOA selection (AID 868);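 note: 0% = DMSO-only wells with no growth and 100% = 10 µM 1-NA-PP1 full growth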
Details: S. cerevisiae dse1pr::URA3 reporter, 5-FOA growth OD615, 2 d; at 50 µM; active compounds read high; analog-sensitive cbk1-as2 kinase mutant strain

| SMILES | inhibition |
| --- | --- |
| CCCC(NS(=O)(=O)c1ccc(OC)cc1)C(=O)O (configuration not stated) | 0% |
| O=C(CN1CCN(c2nc(-c3ccccc3)cs2)CC1)NCc1ccc2c(c1)OCO2 | 0.34% |
| CC1Cc2ccccc2N1C(=O)c1cc2sccc2n1Cc1ccccc1 (configuration not stated) | 2.9% |
| CC(=O)Nc1ccc(S(=O)(=O)Nc2ccc(-c3ccc4nnc(C)n4n3)cc2)cc1 | 1.24% |
| CCOc1ccc(/C=N/OCC(=O)NCc2cccs2)cc1 | 0.76% |
| Cc1cc(C)cc(NS(=O)(=O)c2ccc(Oc3ncc(C(F)(F)F)cc3Cl)cc2)c1 | 10.7% (active) |
| CC1CCCCC1NC(=O)COC(=O)Cc1ccc(Br)cc1 (configuration not stated) | 1.96% |
| Cc1ccccc1C(=O)Nc1ccc(N2CCCCCC2)cc1 | 1.43% |
| Fc1ccc(-c2nnc(CSc3nnc(-c4ccc5c(c4)OCO5)o3)o2)cc1 | 3.54% |
| O=C(CCC1CCCN(Cc2ccc(O)c(Cl)c2)C1)NCc1ccccc1F (configuration not stated) | 1.23% |
| CCC1(C)Cc2c(sc3nc(SC)nc(N)c23)CO1 (configuration not stated) | 1.97% |
| O=C(NN1C(=O)C2C3C=CC(O3)C2C1=O)c1ccncc1 (configuration not stated) | 2.74% |
| CCC(=O)Nc1c(S(=O)(=O)c2ccccc2)c2nc3ccccc3nc2n1Cc1ccccc1 | 2.78% |
| CN(C)S(=O)(=O)c1ccc(NC(=O)N2CCOCC2)cc1 | 0.13% |
| Cc1cc(OC(=O)c2ccccc2Cl)ccc1N1C(=O)CCC1=O | -1.28% |
| O=C(c1ccc(Cl)cc1)c1cnc(Nc2ccccc2)s1 | 3.49% |
| CC(C)Nc1nnc(SCC(=O)c2c[nH]c3ccccc23)s1 | 0.26% |
| O=C1c2ccccc2C(=O)N1CCCc1nc(-c2ccccc2)no1 | 3.93% |
| COC(=O)CCCCCN1C(=O)NC(c2ccc(-c3ccccc3)cc2)C(C(=O)OCc2ccccc2)=C1C (configuration not stated) | 15.8% (active) |
| CC(C)Oc1ccc(Cc2n[nH]c(=S)n2Cc2ccccc2)cc1Cl | 9.13% (active) |
| Cc1cccc(/C(N)=N/OC(=O)c2ccccc2Cl)c1 | -0.84% |
| Cc1sc2nc(CSCC(=O)Nc3c(Cl)cccc3Cl)[nH]c(=O)c2c1C | 4.58% |
| Cn1c(=O)c(Sc2ccc(Cl)cc2)c(O)c2ccccc21 | 1.1% |

| SMILES | inhibition |
| --- | --- |
| C=CCOC(=O)C1=C(C)N=C2SCCC(=O)N2C1/C=C/c1ccccc1OC (configuration not stated) | 1.62% |
| COc1cc(/C=C/C(=O)O)cc(S(=O)(=O)Nc2ccccc2SC)c1OC | 5.01% |
| COC(=O)c1ccc(NCC(=O)c2ccccc2)cc1 | 0.14% |
| O=C(COC(=O)CSc1nnc(-c2ccc(Cl)cc2)o1)Nc1cc(Cl)cc(Cl)c1 | 2.39% |
| C=CCn1c(SCn2nnc3ccccc3c2=O)nnc1-c1ccc(Cl)cc1 | 1.52% |
| CCCCn1ccnc1C(=O)c1cccc(S(=O)(=O)N2c3ccccc3CC2C)c1 (configuration not stated) | 11.4% (active) |
| CCCCNC(=O)c1c[nH]c2ccc(S(=O)(=O)Nc3ccc(OCC)cc3)cc2c1=O | 5.33% |
| Cc1ccc(NC(=O)c2csc3c2CCCC3)cc1 | 0.75% |
| Cn1nnnc1-c1cc(Cl)cc(Cl)c1 | -0.86% |
| COc1ccc(NC(=O)CN(C)S(=O)(=O)c2ccccc2)cc1OC | 0.34% |
| Cc1cc(C)cc(NC(=O)CSCc2cnn(-c3ccccc3)c2-n2cccc2)c1 | 13.3% (active) |
| COc1ccc(-c2noc(CN(C)S(=O)(=O)c3ccc(C)cc3)n2)cc1 | 9.12% (active) |
| COc1ccccc1Cc1nc(-c2ccc(C)cc2)no1 | 0% |
| CC(=O)C1C(c2ccc(Cl)cc2)c2c(n[nH]c2C)CC1(C)O (configuration not stated) | -0.49% |
| Cc1ccc(-c2csc(NC(=O)c3cccs3)n2)cc1 | 3.07% |
| COc1cc(OC)cc(C(=O)Nc2ccc(S(=O)(=O)Nc3cc(C)on3)cc2)c1 | 3.99% |
| CN(C)C(CNC(=O)Cc1ccc([N+](=O)[O-])cc1)c1ccccc1 (configuration not stated) | -0.62% |
| O=C(OCC(=O)c1cccs1)C1=COCCO1 | 0.33% |
| COc1ccc2cc(CCl)c(Cl)nc2c1 | 0.27% |
| COc1cc(C(=S)N2CCOCC2)cc(OC)c1OC(=O)c1cc([N+](=O)[O-])c(C)c([N+](=O)[O-])c1 | 3.68% |
| C/C(=N\NC(=O)NC1CCCCC1)c1ccc(OC(F)F)cc1OC(F)F | 0.62% |
| Cc1ccc(OC(=O)c2cc3ccccc3o2)cc1 | 0.41% |
| Cc1nn(-c2ccccc2)c(Cl)c1C(=O)Nc1ccccc1 | 6.51% |

| SMILES | inhibition |
| --- | --- |
| Cc1nn(-c2ccccc2)c(C)c1/C=C/C(=O)OC(C)C(N)=O (configuration not stated) | 1.08% |
| Cc1ccccc1CSCCNC(=O)c1ccc(Cl)c(S(=O)(=O)N2CCOCC2)c1 | 7.41% |
| CCOc1ccccc1/C=N/NC(=O)CNC(=O)COc1ccccc1 | 1.01% |
| O=C(CSc1ccc([N+](=O)[O-])cn1)Nc1ccc(N2CCOCC2)cc1 | 2.94% |
| O=C(Nc1nc(-c2cccnc2)cs1)c1ccccc1F | -0.37% |
| CCNC(=O)CSc1nc(-c2ccccc2)cs1 | 0.79% |
| O=C(CCCN1C(=O)/C(=C/c2ccccc2)SC1=S)Nc1ccc(O)cc1 | 0.63% |
| OC1CSc2nc3ccccc3n2C1 (configuration not stated) | 0% |
| COc1ccc(/C=C/C(=O)c2ccc(OC)cc2O)cc1 | 8.82% (active) |
| Cc1ccccc1CSCCNC(=O)c1ccc(N(C)S(=O)(=O)c2ccccc2)cc1 | 14.2% (active) |
| COc1ccc(CCN2C(=O)c3[nH]nc(-c4ccccc4O)c3C2c2ccc(C)cc2)cc1OC (configuration not stated) | 1.8% |
| CSC1=N/C(=C\c2ccc3c(c2)OCO3)C(=O)S1 | 5.69% |
| COc1ccc([N+](=O)[O-])cc1NC(=O)c1ccc(N(Cc2ccccc2C)S(C)(=O)=O)cc1 | 4.39% |
| CSc1ncccc1C(=O)Nc1nc2ccc(F)cc2s1 | 2.36% |
| Cc1ccn(CC(=O)N2N=C(C(F)F)CC2(O)C(F)F)n1 (configuration not stated) | 0.78% |
| O=C(NC(=S)Nc1ccc(NC(=O)c2cccs2)cc1)c1ccc([N+](=O)[O-])cc1 | 2.93% |
| COc1ccc(OCC(=O)OCC(=O)Nc2ccc(S(=O)(=O)N3CCCCC3)cc2)cc1 | 4.54% |
| CN(c1ccccc1)c1ccc(/C=c2\s/c(=C(/C#N)C(=O)C(C)(C)C)n(Cc3ccco3)c2=O)cc1 | 22.5% (active) |
| COc1cc(/C=N/O)cc(Br)c1OCc1cccc(Cl)c1 | 9.47% (active) |
| COc1cc(C2C(C(=O)c3ccc(C)o3)=C(O)C(=O)N2Cc2cccnc2)ccc1O (configuration not stated) | 0.23% |
| Cc1ccc(NC(=O)CN(C)CC(=O)Nc2cccc(F)c2)cc1[N+](=O)[O-] | 1.7% |
| O=C(Cc1cccc2ccccc12)Nc1ccc2oc(-c3ccccc3)nc2c1 | 1.7% |
| CN1C(=O)/C(=C/C=C2\SCCN2C)OC1=S | 2.52% |

| SMILES | inhibition |
| --- | --- |
| Cc1csc(NC(=O)c2ccc(-c3ccc(Cl)cc3Cl)o2)n1 | 0.54% |
| CCc1c(C)nc2c(OC)cccc2c1Cl | 0.88% |
| Cc1ccc(NC(=O)c2ccn(C(=O)Nc3ccccc3)n2)c(C)c1 | 1.13% |
| Cc1ccccc1C(=O)OC1OC(=O)C(Cl)=C1Nc1ccccc1 (configuration not stated) | 6.67% |
| CCn1c(COc2ccccc2)nnc1SCC(=O)Nc1ccc2c(c1)OCCO2 | 9.4% (active) |
| O=C(CN1CCN(C/C=C/c2ccccc2)CC1)Nc1ccc(F)cc1F | 0.69% |
| COc1cc(CN2CCN(Cc3ccc(C)cc3)CC2)c([N+](=O)[O-])cc1OC | -0.12% |
| Cc1noc(NS(=O)(=O)c2ccc(N/C=C/C(=O)c3ccccc3)cc2)c1C | 11.4% (active) |
| CSCC(=O)N1CCCC(C(=O)c2cc(F)ccc2F)C1 (configuration not stated) | 0.37% |
| CCOC(=O)Cc1cc(=O)[nH]c(=O)[nH]1 | -0.76% |
| COc1cc(OC)cc(-c2nc3nc(C)c(CCC(=O)NCc4ccco4)c(C)n3n2)c1 | 5.8% |
| N#Cc1ccc(C(=O)Nc2nc(-c3cccs3)c(C(=O)C(F)(F)F)s2)cc1 | 3.01% |
| CCC(C(=O)OCC(=O)Nc1ccc(C(=O)Nc2ccc(OC)cc2)cc1)c1ccccc1 (configuration not stated) | 4.72% |
| Cc1ccc(Cl)cc1N1CCN(C(=O)c2cccc3c(=O)c(C)c(-c4ccccc4)oc23)CC1 | 8.43% (active) |
| COc1ccc(O[C@H]2C=C[C@@H](c3ccccc3)O[C@@H]2CO/N=C/C[C@@H]2C=C[C@H](OC(C)=O)[C@@H](COC(C)=O)O2)cc1 | 13.9% (active) |
| NS(=O)(=O)c1cccc(NC(=O)COC(=O)/C=C/c2ccco2)c1 | 0.38% |
| COc1ccc(/C=C/C(=O)Nc2ccc3c(c2)OCCO3)cc1OC | 1.12% |
| N#CC(=C1CCCC1)c1nc(-c2ccc(Cl)cc2)cs1 | 9.11% (active) |
| Cc1cc(C(=O)N/N=C/c2ccccc2[N+](=O)[O-])c(C)o1 | 1.55% |
| Cc1ccc(N=Nc2c(C)[nH]n(-c3ccccc3)c2=O)cc1 | 13.2% (active) |
| COC(=O)c1ccc(C2C(Oc3ccccc3C)C(=O)N2CCc2ccc(OC)c(OC)c2)cc1 (configuration not stated) | 12.4% (active) |
| C=C(C)c1cccc(C(C)(C)NC(=O)NCCN(CC)CC)c1 | 1.45% |
| CNS(=O)(=O)c1ccc(NC(=O)C2CC(=O)N(c3ccc(Cl)cc3)C2)cc1 (configuration not stated) | 4.28% |

Source: PubChem BioAssay AID868 (SRMLSC, 2007)
